Source: PubChem BioAssay
Most compounds without a hit are left out; they make up all but 21% or so of the library.
MRP1 act: activates MRP-1. H69AR cells + doxorubicin, viability rescue, CellTiter-Glo. viability increase, % at 10 µM. hit rate 0.61% among 140,000. AID 799;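 active = viability gain under doxorubicin at or above a set limit, the compound median plus 3 SD, cut at about 4.7% in these data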;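 note: MRP-1 overexpressing cells given doxorubicin 25 µM after compound pretreatment; 18-22 h compound pretreatment then 72 h with doxorubicin before readout; 0% = doxorubicin-only wells and 100% = vehicle-treated cells without doxorubicin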
CYP2C9 inh: inhibitors of human CYP2C9; P11712; CYP2C9 Supersomes, luciferin-H conversion, luminescence; inhibition, % at 5 µM; hit rate 20% among 96,000; AID 777;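 active = blocking of liver enzyme CYP2C9 beyond about 50% at 5 µM, limit read from the data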
CYP2C19 activ: increases human CYP2C19 enzyme activity; P33261; recombinant CYP2C19, luciferin-H EGE luminescence; stronger effect = higher value; 0 = fully inhibited enzyme, 1 = untreated enzyme; activation factor at 5 µM; 96,000 tested, under 10 active;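 active = activation factor of at least 2 at 5 µM in the primary screen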;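 note: 0 = wells with 2.5 mM tranylcypromine and 1 = vehicle-only wells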
Target sequence (P33261 whole entry, looked up): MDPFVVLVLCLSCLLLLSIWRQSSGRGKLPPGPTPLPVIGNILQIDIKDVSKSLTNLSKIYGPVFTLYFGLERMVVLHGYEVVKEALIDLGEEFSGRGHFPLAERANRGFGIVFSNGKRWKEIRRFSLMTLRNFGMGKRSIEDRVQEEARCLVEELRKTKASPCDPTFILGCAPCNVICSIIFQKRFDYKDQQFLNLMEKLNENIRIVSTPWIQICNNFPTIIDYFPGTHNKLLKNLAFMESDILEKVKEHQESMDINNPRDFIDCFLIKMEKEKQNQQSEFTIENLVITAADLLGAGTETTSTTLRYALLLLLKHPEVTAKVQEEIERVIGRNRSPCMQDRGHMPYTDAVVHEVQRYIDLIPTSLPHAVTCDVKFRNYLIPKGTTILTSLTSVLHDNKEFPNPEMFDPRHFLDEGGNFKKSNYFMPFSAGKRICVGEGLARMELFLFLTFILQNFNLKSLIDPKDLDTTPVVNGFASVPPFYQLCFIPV
MRP reversal: reverses drug resistance mediated by MRP; H69AR cells + 2 uM doxorubicin, CellTiter-Glo, 72 h; differential viability (reversal), % at 10 µM; hit rate 0.04% among 85,000; AID 602;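 active = viability drop by adding the cancer drug above about 55%, with treated viability meeting a 40% cutoff, limit read from the data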;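 note: viability without doxorubicin minus viability with 2 µM doxorubicin for each compound; larger differential means the compound sensitizes cells more to doxorubicin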
CYP2C9 act: activators of human CYP2C9 | P11712 | recombinant CYP2C9, luciferin-H conversion, luminescence; stronger effect = higher value; factor 1 = untreated enzyme, 0 = blocked | hit rate 1.4% among 96,000 | activation factor at 5 µM;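 active = activation factor of 2 or more for CYP2C9 at a 5 µM dose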;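 note: 0 = sulfaphenazole-blocked wells and 1 = vehicle-only wells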
CYP2C19 inhib: blocks human cytochrome P450 2C19; P33261; CYP2C19 Supersomes, luciferin-H EGE luminescence, 30 min; inhibition, % at 5 µM; hit rate 21% among 96,000;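 active = CYP2C19 inhibition above a set limit at 5 µM in the primary screen, cut at about 50% in these data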;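 note: plate controls were negative control wells for no effect and 2.5 mM tranylcypromine positive control for full effect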
Numbers without * were called inactive; nt = not tested or not shown.

SMILES | MRP1 act | CYP2C9 inh | CYP2C19 activ | MRP reversal | CYP2C9 act | CYP2C19 inhib
O=C(Cn1cc2c(n1)CCCCC2)NCc1ccccn1 | -2 | -16 | 0.6 | -5 | 1.2 | 39
CCOC(=O)C1CCCN(c2cc(=O)n(Cc3ccc(F)cc3)c(=O)[nH]2)C1 (stereo unspecified) | 0 | 5 | 1 | 6 | 1 | 3
CCOC(=O)C1CCCN(Cc2cc(Br)ccc2OC)C1 (stereo unspecified) | -3 | 63* | 0.2 | 13 | 0.4 | 79*
CC(C)OCCCNS(=O)(=O)c1ccc2c(c1)oc(=O)n2C | -1 | -13 | 0.6 | -16 | 1.1 | 37
Cc1ccccc1-n1c(SC(C)C(=O)N2CCN(C)CC2)nc2ccccc2c1=O (stereo unspecified) | -3 | -8 | 1.1 | nt | 1.1 | -13
CCCCn1nnnc1NCc1ccc(C)s1 | -2 | nt | nt | 8 | nt | nt
O=C(CCNc1ccc(F)cc1)c1cccc([N+](=O)[O-])c1 | -3 | 4 | 0.4 | nt | 1 | 56*
Cc1cc(C)cc(N(CC(=O)NCc2ccc3c(c2)OCO3)C(=O)CCC(=O)Nc2ccccn2)c1 | -1 | 49 | 0.4 | 18 | 0.5 | 58*
O=C(Cn1c(NCCCO)nc2ccccc21)c1ccc(Br)cc1 | -3 | 58* | 0.3 | 15 | 0.4 | 74*
COC(=O)c1cc(OC)c(OC)cc1NC(=O)CSc1ccccc1 | -1 | 7 | 0.3 | nt | 0.9 | 65*
COc1ccc(C(=O)C(CN2CCOCC2)c2ccccc2)cc1 (stereo unspecified) | -7 | -1 | 0.4 | 0 | 1 | 56*
Cc1cccc2cc(C#N)c(SCC(=O)N3CCC(C)CC3)nc12 | 0 | 59* | 0.6 | 1 | 0.4 | 35
CC1CCCCC1NC(=O)c1cc2ccccc2o1 (stereo unspecified) | -2 | nt | nt | nt | nt | nt
CCCc1cc(C(=O)Cc2ccc(F)cc2)c(O)cc1O | 1 | 100* | 0 | -10 | 0 | 98*
CCCn1c(SCC(=O)Nc2ccccc2-c2ccccc2)nnc1-c1ccoc1C | -2 | 87* | 0.2 | -23 | 0.1 | 82*
N#Cc1nc(-c2ccco2)oc1N1CCC(Cc2ccccc2)CC1 | 0 | 91* | 0.2 | 14 | 0.1 | 82*
CCc1ccc2c(c1)c1nnc(NN)nc1n2CC | -2 | nt | nt | nt | nt | nt
CCc1c(C(=O)NNC(=S)NCCc2ccccc2)csc1C | -2 | nt | nt | nt | nt | nt
COc1ccc(-c2nnc3n2N=C(C)CS3)cc1 | -1 | 3 | 0.9 | 12 | 1 | 13
Cc1ccc(O)c(/C=N/NC(=O)c2[nH]ncc2Br)c1 | 4.9* | nt | nt | nt | nt | nt
CC(C)(O)C#Cc1ccc(C(=O)NCc2ccccc2)s1 | nt | nt | nt | 7 | nt | nt
Cc1cccc(NC(=O)c2cc3n(n2)C(C(F)(F)F)CC(c2ccc4c(c2)OCO4)N3)c1 (stereo unspecified) | -2 | 87* | 0.6 | nt | 0.1 | 39
COc1ccc(N2CCN(Cc3nc4ccccc4n3C)CC2)cc1 | -3 | nt | nt | nt | nt | nt
Cc1ccc2c(c1)OC(=O)CC2c1ccccc1 (stereo unspecified) | -1 | 47 | 0.3 | -10 | 0.5 | 68*
CCOC(=O)C1=C(c2ccccc2)Nc2c(c(=O)n(C)c(=O)n2C)C1c1ccc(O)c(OC)c1 (stereo unspecified) | -1 | 52* | 1 | 5 | 0.5 | -1
SMILES | MRP1 act | CYP2C9 inh | CYP2C19 activ | MRP reversal | CYP2C9 act | CYP2C19 inhib
O=S(=O)(c1ccc(Cl)cc1)N1CCC(O)(c2cccnc2)CC1 | -2 | -77 | 0.4 | 18 | 1.8 | 57*
CCOC(=O)c1c(C)[nH]c(C(=O)COC(=O)C2CC2C)c1C (stereo unspecified) | 2 | 98* | 0.3 | -7 | 0 | 73*
O=C(c1ccc(C#CC2(O)CCCCC2)cc1)N1CCN(Cc2ccccc2)CC1 | -4 | 33 | 0.8 | 7 | 0.7 | 23
CCN(c1ccc(NC(=O)COC(=O)CCC(=O)c2ccc(F)cc2)cc1)C(C)C | -1 | 23 | 0.4 | nt | 0.8 | 63*
COC(=O)c1ccc(C(=O)OC)c(NC(=O)c2oc(C)nc2C)c1 | nt | nt | nt | -4 | nt | nt
CC(C)Cn1c(SCc2nc3ccccc3c(=O)[nH]2)nc2ccccc2c1=O | -4 | 80* | 0.4 | nt | 0.2 | 55*
C=CCSc1nc2sc(C)c(C)c2c(=O)n1N | 2 | nt | nt | nt | nt | nt
COc1ccc(NC(=O)CN(c2cc(C)cc(C)c2)S(=O)(=O)c2c(C)n[nH]c2C)cc1 | -2 | 69* | 0.9 | 9 | 0.3 | 14
Cc1ccccc1OCc1nnc(SCC(=O)NCc2ccccc2)n1C | -1 | -41 | 1 | 7 | 1.4 | 1
CCOc1ccc(CCNC(=O)Cn2c(=O)oc3ccccc32)cc1OCC | 0 | 62* | 0.2 | nt | 0.4 | 84*
C=CCn1c(CCNC(=O)c2cccs2)nnc1SCC(=O)c1cccc([N+](=O)[O-])c1 | -3 | -5 | 1 | -5 | 1 | 4
Cc1cc2ccccc2n1CCNC(=O)c1ccc(S(=O)(=O)N2CCCCC2)cc1 | -3 | 90* | 0.7 | -5 | 0.1 | 34
CCOC(=O)c1ccccc1NC(=S)N1CCC(N2CCCCC2)CC1 | -1 | nt | nt | nt | nt | nt
CCOC(=O)c1c(NC(=O)CSc2nnnn2C)sc(C)c1-c1ccc(C)cc1 | -1 | 76* | 0.8 | 7 | 0.2 | 16
N#C/C(=C/c1ccccc1[N+](=O)[O-])c1nnc2n1CCCCC2 | -2 | nt | nt | nt | nt | nt
COC(=O)COc1ccc(S(=O)(=O)Nc2ccc(NC(C)=O)cc2)cc1C | 1 | 32 | 0.2 | 4 | 0.7 | 76*
Cc1ccc2nc(-c3ccc(N4C(=N)SC5CS(=O)(=O)CC54)cc3)sc2c1 (stereo unspecified) | -1 | nt | nt | nt | nt | nt
CCOC(=O)Cn1nnnc1CN(Cc1ccc(OC)cc1)Cc1cc2cc(CC)ccc2[nH]c1=O | -3 | 95* | 0 | 21 | 0 | 97*
Cc1cc(C)c(C#N)c(Sc2nnnn2-c2ccccc2)n1 | -1 | 18 | 0.4 | 6 | 0.8 | 57*
Cc1ccc(C)c(-n2c(SCC(=O)Nc3nonc3C)nnc2-c2ccoc2C)c1 | -1 | 82* | 0.6 | -2 | 0.2 | 36
COc1ccc(C(=O)C(OC(=O)c2ccccc2)c2ccccc2)cc1 (stereo unspecified) | -1 | 70* | 0.4 | nt | 0.3 | 59*
CCOC(=O)CC(=O)CSc1ccc2nnc(-c3ccc(C)cc3)n2n1 | -3 | 55* | 0.9 | nt | 0.5 | 14
O=C(NCc1cccs1)C1CCCN(c2nc3ccccc3o2)C1 (stereo unspecified) | -1 | 13 | 0.6 | -5 | 0.9 | 39
